Our source for the Potency and activity change, negative = inhibition values is PubChem BioAssay AID504339 (National Center for Advancing Translational Sciences (NCATS), 2011).

Screen size: about 390,000 compounds; about 17,000 (4.4%) were called active. A call without a number means that no potency is given here. About 8% were inconclusive and are not listed. Many of the other results were omitted from the sample, so actives are more common in it than they were. Unmarked numbers belong to inactive results. Calls come from the whole dose curve; as a rule, active = well fitted inhibition curve with a large enough effect; inconclusive = small, poorly fitted or top-dose-only effect; inactive = no such curve, though single readings can be large or run the other way.
Potency is the fitted concentration of half-maximal effect.

Chain of Lysine-specific demethylase 4A (Homo sapiens) (O75164 whole entry, looked up, the tested form may be a part): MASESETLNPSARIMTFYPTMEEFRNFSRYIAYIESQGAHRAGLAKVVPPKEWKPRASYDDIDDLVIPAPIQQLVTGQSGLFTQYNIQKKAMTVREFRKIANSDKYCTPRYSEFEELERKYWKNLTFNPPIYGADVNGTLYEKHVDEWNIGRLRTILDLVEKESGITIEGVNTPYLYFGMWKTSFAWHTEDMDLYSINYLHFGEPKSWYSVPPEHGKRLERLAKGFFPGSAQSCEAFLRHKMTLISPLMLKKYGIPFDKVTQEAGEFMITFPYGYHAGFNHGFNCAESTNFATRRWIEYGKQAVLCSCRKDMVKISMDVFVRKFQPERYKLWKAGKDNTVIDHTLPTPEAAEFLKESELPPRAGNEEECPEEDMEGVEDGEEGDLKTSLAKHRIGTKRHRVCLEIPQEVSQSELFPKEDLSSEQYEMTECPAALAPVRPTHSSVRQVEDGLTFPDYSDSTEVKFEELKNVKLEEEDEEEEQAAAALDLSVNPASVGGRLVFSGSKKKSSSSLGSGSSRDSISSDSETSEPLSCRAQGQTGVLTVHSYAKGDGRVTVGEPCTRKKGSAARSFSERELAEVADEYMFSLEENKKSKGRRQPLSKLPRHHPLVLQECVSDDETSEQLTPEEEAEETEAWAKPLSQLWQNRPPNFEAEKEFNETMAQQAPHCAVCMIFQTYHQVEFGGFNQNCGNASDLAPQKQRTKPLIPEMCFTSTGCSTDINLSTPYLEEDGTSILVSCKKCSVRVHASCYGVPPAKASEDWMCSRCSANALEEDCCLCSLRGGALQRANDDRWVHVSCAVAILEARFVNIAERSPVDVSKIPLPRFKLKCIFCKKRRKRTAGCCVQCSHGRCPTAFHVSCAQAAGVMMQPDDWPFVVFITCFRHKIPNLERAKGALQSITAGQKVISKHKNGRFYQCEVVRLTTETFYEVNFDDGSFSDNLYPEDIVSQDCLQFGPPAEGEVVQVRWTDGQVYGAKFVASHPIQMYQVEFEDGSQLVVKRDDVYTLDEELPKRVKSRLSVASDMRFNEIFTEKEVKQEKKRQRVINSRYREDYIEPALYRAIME

In this assay the target is Lysine-specific demethylase 4A (Homo sapiens) (UniProt O75164). In words: qHTS Assay for Inhibitors of JMJD2A-Tudor Domain. Note: nearly all actives have a fitted effect of over 50% in size. The note with it: AlphaScreen JMJD2A-Tudor / H3K4me3 peptide binding; series mostly up to 114 µM. The text has this:
JMJD2A is a jumonji-domain-containing lysine demethylase that uses Fe(II) together with 2-OG to effect oxidative demethylation of histones. Methylation is one of many […] modification that affect epigenetic transcription. […] It is proposed that the functions of JmjD2A binding to the histones, is to maintain marks after they are installed and to spread the modifications by […], establishing a self-propagating cycle for rapid methylation over a large area of chromatin. […] Thus, small molecule targeting of the JMJD2A-tudor domain interaction with its target methylhistone mark is expected to enable sophisticated experiments probing the fine regulatory pathways leading to selective demethylation of a given methyllysine locus based on the methylation state of adjacent histone marks. A quantitative high throughput AlphaScreen has been developed to identify small molecule inhibitors based on a protocol published by NCGC and SGC [4].
Although AlphaScreen has significant advantages with its utility in a variety of epigenetic target assays, the primary screening data provided in this deposition should be used with caution due to the prevalence of screening artifacts. The top compound concentration tested was high (>100uM) in this assay, which increases number of actives and potential artifacts. An AlphaScreen counterscreen is highly recommended to be run against any putative actives to eliminate non-specific artifacts. Alternatively, one can use other AlphaScreen assays in PubChem to filter out promiscuous hits.
[1] Lee, J. et al. Distinct binding modes specify the recognition of methylated histone H3K4 and H4K20 by JMJD2A-tudor. Nat Struct Mol Biol. 15(1); 109-11. 2008. PMID: 18084306
[2] Yasgar, et al. Compound Management for Quantitative High-Throughput Screening. JALA. 2008 Apr;13(2):79-89. PMID: 18496600
[3] Inglese, et al. Quantitative high-throughput screening: a titration-based approach that efficiently identifies biological activities in large chemical libraries. Proc Natl Acad Sci. 1;103(31):11473-8. 2006. PMID: 16864780
[4] Quinn et al. A homogeneous method for investigation of methyl-dependent protein-protein interactions in epigenetics. Nucleic Acids Res., 38(2):e11. 2010. PMID: […]
[5] Baell,Holloway. New substructure filters for removal of pan assay interference compounds (PAINS) from screening libraries and for their exclusion in bioassays. J Med Chem. 53(7):2719-40. 2010. PMID: 20131845
NIH Molecular Libraries Probe Production Network [MLPCN]
NIH Chemical Genomics Center [NCGC]
Structural Genomics Consortium (SGC)
To each well of a 1,536w plate, 2ul of JMJD2A-Tudor (final 100nM) and 1ul biotinylated histone peptide methylated at Lys4 [b-H3(1-18)K4me3] (final 50nM) were added in 1x PBS buffer, pH 7.4, containing 0.01% Tween-20, using a nanoliter dispenser. Formation of a protein-peptide complex proceeded at room temperature for 30 min. A Kalypsys pin-tool transferred 23nl of library compound solution in DMSO to each well. Following a 30 min incubation of the protein-peptide complex with compounds at room temperature, a mixture of 40 µg/mL each streptavidin-coated donor and nickel chelate acceptor AlphaScreen beads (final 10 µg/mL) was added in a 1ul dispense for a final volume of 4ul, followed by a brief centrifugation (1000 rpm, 1 min). Plates were incubated protected from the light for 20 min at room temperature. Microplates were then read on an EnVision multilabel plate reader using the 1,536 plate HTS AlphaScreen aperture (excitation time 80 ms, measurement time 240 ms).
(In general: qHTS replaces the single test concentration by a dilution series.)
For `COc1ccccc1N1CCN(Cc2cc(OC)c3c(c2)OCO3)CC1`, the Potency result is “inactive”.

As for `CCN(CC)CCN(C(=O)c1cccc([N+](=O)[O-])c1)c1nc2ccc(OC)cc2s1`, the Potency entry is “inactive”. `O=C(COc1ccc(Cl)cc1)NCCC1=CCCCC1`: the Potency result was “inactive”. `C=CCn1c(SCC(=O)NC23CC4CC(CC(C4)C2)C3)nc(O)cc1=O`: the Potency entry was “inactive”. Consider `CCn1cc(C(=O)NCCc2ccccc2)c(=O)c2cc(S(=O)(=O)N3CCCCCC3)ccc21`, for which the Potency result was “inactive”.

For the molecule `Oc1ccc(-c2nc3ccc(Cl)cn3c2Nc2ccc3c(c2)OCO3)cc1`, the Potency result is “inactive”. As for `COc1ccc(S(=O)(=O)Nc2ccc3cn[nH]c3c2)cc1[N+](=O)[O-]`, the Potency entry was “inactive”.

Take `Cc1ccc(Cl)cc1NC(=O)CSc1nc2ccccc2nc1Cc1ccccc1`: the Potency result is “inactive”. Turning to `O=C(Cc1ccc(Cl)cc1)NC1CCS(=O)(=O)C1` (centres undefined), the Potency entry is “inactive”. Turning to `C=CCN(C(=O)c1cc(C)cc(C)c1)C1(C(=O)Nc2ccccc2)CCN(C(C)C)CC1`, the Potency entry was “inactive”. Turning to `Cc1ccc(Cl)cc1NC(=O)NC1COc2ccccc2C1` (centres undefined), the Potency result was “inactive”. `Cc1ccccc1C(=O)Nc1sc2c(c1C(=O)N1CCC(C)CC1)CCCC2`: the Potency entry was “inactive”. `COc1ccc(-c2nc(C)c(CCNC(=O)c3ccc(C(F)(F)F)cc3)s2)cc1OC`: the Potency result was “inactive”.

With `CSc1ccccc1NC(=O)CCS(=O)(=O)c1nc(-c2cccs2)cc(C(F)(F)F)n1`, the Potency is 22.4 µM (active). In the case of `O=C(NCCc1ccccc1)c1ccc2c(c1)N(Cc1ccccc1)C(=O)c1ccccc1S2(=O)=O`, the Potency result is “inactive”. As to `COC(=O)c1sccc1S(=O)(=O)N(CC(=O)Nc1ccc(C)c(F)c1)c1ccc(C)c(C)c1`, the Potency result was “inactive”. The same measure, in the same setting: to `COc1ccc(N(C(=O)c2cccnc2)S(=O)(=O)c2ccc(OC)c(OC)c2)cc1` belongs “inactive”.

For `CC1CN(CCOc2ccccc2[N+](=O)[O-])CC(C)O1` (centres undefined), the Potency was 22.4 µM (active). Regarding `CCOc1cc(C(=O)O)ccc1OCCOc1ccccc1`, the Potency entry is “inactive”. As for `CCOc1ccc(OCC)c(NS(=O)(=O)c2ccc3[nH]c(=O)ccc3c2)c1`, the Potency result is “inactive”. `CCC(=O)Nc1nnc(S(=O)(=O)N2CCCc3ccccc32)s1`: the Potency entry was “inactive”. For the molecule `O=C(/C=C/c1ccccc1)N1CCN(Cc2cc(=O)n3nc(-c4ccccc4F)sc3n2)CC1`, the Potency result was “inactive”. Consider `CCCCCCC1(C)NC(c2ccc3c(c2)OCO3)=CC(c2ccccc2O)N1` (centres undefined), for which the Potency result is “inactive”.

On to `COc1ccc2nc(N3CCN(C(=O)c4ccc([N+](=O)[O-])o4)CC3)sc2c1`, for which the Potency entry was “inactive”.

Regarding `CCCc1cc(-c2n[nH]c(=S)n2CC)c2ccccc2n1`, the Potency was 79.4 µM (active). Consider `COCCCNC(NC(=O)c1ccc(C)cc1)C(Cl)(Cl)Cl` (centres undefined), for which the Potency result was “inactive”. For `CCOc1ccc2nc(N3CCCC(C(=O)Nc4cc(C)ccc4C)C3)sc2c1` (centres undefined), the Potency result is “inactive”. In the case of `CCCN(CCC)C(=O)C(Cc1ccccc1)NS(=O)(=O)c1ccc2c(c1)c(=O)n(C)c(=O)n2C` (centres undefined), the Potency result is “inactive”. Take `COc1ccc(C2c3c(oc4ccccc4c3=O)C(=O)N2Cc2ccc3c(c2)OCO3)cc1` (centres undefined): the Potency entry was “inactive”. Still for that read-out and setting: the same measure for `CCC1CCCCN1C(=S)Nc1ccc(SC(F)F)cc1` (centres undefined): “inactive”; for `CC(=O)c1cccc(NC(=O)CSc2nc3c(c(=O)[nH]2)CCC3)c1`: “inactive”. On the same count and under the same terms, the same measure for `CCCCNC(=O)c1ccc2c(c1)NC(=O)C(C(C)C)N2` (centres undefined): “inactive”; for `Cc1cc(/C=C2/SC(=O)N(CC(=O)N3CCCC3)C2=O)c(C)n1C`: “inactive”. In the case of `CCOc1cccc(NC(=O)CSc2ncc(-c3ccc(Cl)cc3)[nH]2)c1`, the Potency result was “inactive”. Take `Cc1cc(OCC(=O)Nc2ncn[nH]2)c(C)c(C)c1Br`: the Potency result is “inactive”.

Take `O=[N+]([O-])c1ccccc1OCCCCN1CCCCC1`: the Potency entry was “inactive”. With `COc1ccc(Cl)cc1C(=O)Nc1ccc(N(C)C(C)=O)cc1`, the Potency result is “inactive”. With `O=C(c1cc2c(s1)CCC2)N1CCN(c2ccccc2)CC1`, the Potency was 20 µM (active). For `O=C(CNC(=O)c1ccc2ccccc2c1)Nc1ncccc1O`, the Potency is 79.4 µM (active).

`COc1ccccc1-c1nc(C(F)(F)F)c(OC)o1`: the activity change, negative = inhibition was -7.87% [at 57.1 µM]. Turning to `O=C(C1COc2ccccc2O1)N(Cc1cccnc1)c1nc2c(F)cc(F)cc2s1` (centres undefined), the Potency entry was “inactive”.

With `Oc1c(CN2CCCC2)cc(COCc2ccccc2)c2cccnc12`, the Potency was 25.1 µM (active). With `CCOC(=O)c1c(N)n(-c2cccc(C)c2C)c2nc3ccccc3nc12`, the Potency entry was “inactive”.

Take `O=C(c1cccnc1)N(c1cc2sc(=O)oc2c2ccccc12)S(=O)(=O)c1ccccc1`: the Potency was 25.1 µM (active). Consider `CCc1cccc(NC(=O)CN(c2ccc(C)c(C)c2)S(=O)(=O)c2ccsc2C(=O)OC)c1`, for which the Potency result is “inactive”.

`Cc1ccc2nc(/C(C#N)=C/c3ccccc3F)[nH]c2c1`: the Potency result was “inactive”. Regarding `O=C(O)CSC(NC(=O)c1cccnc1)(C(F)(F)F)C(F)(F)F`, the Potency was 89.1 µM (active). Still for that read-out and setting: the same measure for `CCCCS(=O)(=O)c1oc(-c2cccs2)nc1S(=O)(=O)c1ccccc1`: “inactive”. On the same count and under the same terms, the same measure for `Cc1cccc(N2CCN(C(=O)CCSCc3ccccc3F)CC2)c1C`: “inactive”. The same measure, in the same setting: to `CCn1cc2nc(SCc3ccccc3Cl)n(CCc3ccccc3)c(=O)c2n1` belongs “inactive”; to `COc1ccccc1CNc1nc2ccc(Cl)cc2n2cnnc12`, “inactive”. As for `Cc1cc(Nc2ccc(C(=O)N3CCCCC3)cc2)c2cccc(C)c2n1`, the Potency result was “inactive”.

`Cc1ccc(NN=Nc2nc3c([nH]2)c(=O)n(C)c(=O)n3C)cc1`: the Potency is 14.1 µM (active). For `COc1ccc(-n2c(C)cc(C(=O)CSc3nnc(-c4cccs4)o3)c2C)cc1`, the Potency is 56.2 µM (active).
